# Source: publication PMC7862700, “An all-to-all approach to the identification of sequence-specific readers for epigenetic DNA modifications on cytosine”
# Assays:
# Test in all cases: DAPPL (digital affinity profiling via proximity ligation, sequencing); 10 mM Tris-HCl pH 7.5, 50 mM NaCl, 1 mM DTT, 4% glycerol, room temperature, 30 min; GST-TFs on glutathione beads, 16-mer random dsDNA library, 0.1% formaldehyde crosslink after washing; high values mean tight binding
# FLI1 = molecular target: T1, FLI1 (Homo sapiens, UniProt Q01543 1-452); conditions: protein: recombinant; tags: N-terminal GST; dsDNA, one strand shown
# T1 sequence: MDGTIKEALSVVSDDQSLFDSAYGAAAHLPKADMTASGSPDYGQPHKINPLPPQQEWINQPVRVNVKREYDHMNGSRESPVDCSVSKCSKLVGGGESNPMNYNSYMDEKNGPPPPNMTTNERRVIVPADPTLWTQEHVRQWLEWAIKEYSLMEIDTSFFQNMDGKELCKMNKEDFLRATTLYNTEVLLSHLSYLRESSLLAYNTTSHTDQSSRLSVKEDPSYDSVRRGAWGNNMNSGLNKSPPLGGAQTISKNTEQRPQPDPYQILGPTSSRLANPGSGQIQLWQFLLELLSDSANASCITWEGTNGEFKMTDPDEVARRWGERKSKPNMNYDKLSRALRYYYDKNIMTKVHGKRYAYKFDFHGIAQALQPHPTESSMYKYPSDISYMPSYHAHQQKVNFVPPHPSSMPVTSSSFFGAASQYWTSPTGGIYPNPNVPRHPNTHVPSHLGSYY
# Procedure, shortened: (§1)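 A tag-only sample was pooled with DNA-barcoded human transcription factors that had been expressed in yeast as GST fusions and captured on glutathione beads. The pools were incubated for 30 min at room temperature with 200 nmole of a random double-stranded 16-mer DNA library in Tris/NaCl/DTT/glycerol buffer, then washed, crosslinked with 0.1% formaldehyde, proximity-ligated (BsaI/T4 ligase, 1 h, 37 °C), PCR-amplified and sequenced on an Illumina NextSeq500. Binding signal is each hexamer's read frequency for a factor divided by its frequency for the tag-only sample.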
# ELK1 = molecular target: T2, ELK1 (Homo sapiens, UniProt P19419 1-428); conditions: protein: recombinant; tags: N-terminal GST; dsDNA, one strand shown
# T2 sequence: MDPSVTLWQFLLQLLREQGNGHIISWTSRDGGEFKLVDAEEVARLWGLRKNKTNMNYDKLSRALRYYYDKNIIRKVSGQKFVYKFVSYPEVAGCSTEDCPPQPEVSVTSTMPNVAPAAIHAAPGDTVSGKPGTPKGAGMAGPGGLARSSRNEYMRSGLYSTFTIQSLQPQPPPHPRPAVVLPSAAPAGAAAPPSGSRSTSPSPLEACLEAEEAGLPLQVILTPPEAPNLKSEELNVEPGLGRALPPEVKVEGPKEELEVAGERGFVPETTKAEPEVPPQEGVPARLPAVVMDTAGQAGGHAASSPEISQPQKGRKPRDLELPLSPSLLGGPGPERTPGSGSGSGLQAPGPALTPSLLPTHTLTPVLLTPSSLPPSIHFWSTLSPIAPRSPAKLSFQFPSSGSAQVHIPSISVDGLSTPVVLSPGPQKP
# Procedure, shortened: as §1
# GABPA = molecular target: T3, GABPA (Homo sapiens, UniProt Q06546 1-454); conditions: protein: recombinant; tags: N-terminal GST; dsDNA, one strand shown
# T3 sequence: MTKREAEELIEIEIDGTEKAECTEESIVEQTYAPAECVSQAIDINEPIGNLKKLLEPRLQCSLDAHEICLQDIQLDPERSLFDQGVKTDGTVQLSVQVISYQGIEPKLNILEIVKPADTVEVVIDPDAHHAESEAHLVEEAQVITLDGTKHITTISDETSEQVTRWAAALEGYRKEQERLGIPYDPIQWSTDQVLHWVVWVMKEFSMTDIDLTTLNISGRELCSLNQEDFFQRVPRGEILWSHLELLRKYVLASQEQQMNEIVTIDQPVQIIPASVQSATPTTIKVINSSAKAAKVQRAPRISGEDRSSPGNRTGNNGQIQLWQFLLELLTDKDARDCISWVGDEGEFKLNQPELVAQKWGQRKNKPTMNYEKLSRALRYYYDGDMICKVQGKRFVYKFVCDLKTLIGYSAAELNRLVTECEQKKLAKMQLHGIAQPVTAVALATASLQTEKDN
# Procedure, shortened: as §1
# ERG = molecular target: T4, ERG (Homo sapiens, UniProt P11308 1-479); conditions: protein: recombinant; tags: N-terminal GST; dsDNA, one strand shown
# T4 sequence: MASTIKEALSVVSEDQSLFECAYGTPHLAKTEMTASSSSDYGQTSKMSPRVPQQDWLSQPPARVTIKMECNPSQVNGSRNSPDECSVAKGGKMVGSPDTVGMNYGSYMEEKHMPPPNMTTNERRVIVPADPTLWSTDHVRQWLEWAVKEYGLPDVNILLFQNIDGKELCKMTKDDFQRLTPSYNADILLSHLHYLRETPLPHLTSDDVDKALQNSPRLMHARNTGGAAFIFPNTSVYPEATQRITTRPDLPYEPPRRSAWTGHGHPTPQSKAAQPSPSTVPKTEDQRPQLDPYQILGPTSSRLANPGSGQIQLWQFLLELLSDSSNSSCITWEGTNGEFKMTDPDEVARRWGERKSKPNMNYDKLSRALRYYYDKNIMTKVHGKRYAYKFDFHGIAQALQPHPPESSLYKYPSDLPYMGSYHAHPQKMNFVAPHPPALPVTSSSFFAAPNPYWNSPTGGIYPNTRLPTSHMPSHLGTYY
# Procedure, shortened: as §1
# ELF1 = ELF1 (Homo sapiens, UniProt P32519 1-619); conditions: protein: recombinant; tags: N-terminal GST; dsDNA, one strand shown
# Sequence of ELF1 (P32519 whole entry): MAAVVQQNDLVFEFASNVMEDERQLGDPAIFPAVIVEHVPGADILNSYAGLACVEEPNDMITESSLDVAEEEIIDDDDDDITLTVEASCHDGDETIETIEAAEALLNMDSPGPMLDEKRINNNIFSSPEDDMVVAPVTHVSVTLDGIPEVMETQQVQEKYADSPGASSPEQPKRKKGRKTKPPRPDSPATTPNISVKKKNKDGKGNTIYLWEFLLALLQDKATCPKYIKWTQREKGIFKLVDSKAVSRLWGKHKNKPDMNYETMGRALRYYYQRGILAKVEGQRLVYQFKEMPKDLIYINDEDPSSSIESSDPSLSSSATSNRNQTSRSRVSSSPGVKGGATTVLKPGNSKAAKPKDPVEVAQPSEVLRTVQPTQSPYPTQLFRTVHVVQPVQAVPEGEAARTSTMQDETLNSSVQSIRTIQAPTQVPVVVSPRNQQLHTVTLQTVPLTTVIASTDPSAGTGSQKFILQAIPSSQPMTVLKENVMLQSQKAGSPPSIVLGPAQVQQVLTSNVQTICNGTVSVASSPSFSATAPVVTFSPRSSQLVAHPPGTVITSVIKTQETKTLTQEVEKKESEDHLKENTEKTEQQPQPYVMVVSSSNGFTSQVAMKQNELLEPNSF
# Procedure, shortened: as §1
# EHF = molecular target: T5, EHF (Homo sapiens, UniProt Q9NZC4 1-300); conditions: protein: recombinant; tags: N-terminal GST; dsDNA, one strand shown
# T5 sequence: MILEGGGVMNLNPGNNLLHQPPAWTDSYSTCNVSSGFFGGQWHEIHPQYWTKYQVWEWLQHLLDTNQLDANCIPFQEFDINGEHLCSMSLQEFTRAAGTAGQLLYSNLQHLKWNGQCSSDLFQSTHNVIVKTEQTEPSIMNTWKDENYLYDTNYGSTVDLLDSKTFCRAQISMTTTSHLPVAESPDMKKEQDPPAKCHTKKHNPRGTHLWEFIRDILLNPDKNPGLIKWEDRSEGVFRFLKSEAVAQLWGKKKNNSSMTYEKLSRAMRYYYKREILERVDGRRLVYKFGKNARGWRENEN
# Procedure, shortened: as §1
# SPI1 = SPI1 (Homo sapiens, UniProt P17947 1-270); conditions: protein: recombinant; tags: N-terminal GST; dsDNA, one strand shown
# Procedure, shortened: as §1
# SPIB = SPIB (Homo sapiens, UniProt Q01892 1-262); conditions: protein: recombinant; tags: N-terminal GST; dsDNA, one strand shown
# Sequence of SPIB (Q01892 whole entry): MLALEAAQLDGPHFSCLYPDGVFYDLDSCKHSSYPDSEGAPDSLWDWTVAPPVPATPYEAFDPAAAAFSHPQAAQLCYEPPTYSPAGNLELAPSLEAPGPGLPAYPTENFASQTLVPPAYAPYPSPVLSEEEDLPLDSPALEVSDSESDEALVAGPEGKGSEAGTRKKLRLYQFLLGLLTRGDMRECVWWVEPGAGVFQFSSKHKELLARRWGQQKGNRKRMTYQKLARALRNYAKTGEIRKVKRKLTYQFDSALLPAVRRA
# Procedure, shortened: as §1
# ELK3 = molecular target: T6, ELK3 (Homo sapiens, UniProt P41970 1-407); conditions: protein: recombinant; tags: N-terminal GST; dsDNA, one strand shown
# T6 sequence: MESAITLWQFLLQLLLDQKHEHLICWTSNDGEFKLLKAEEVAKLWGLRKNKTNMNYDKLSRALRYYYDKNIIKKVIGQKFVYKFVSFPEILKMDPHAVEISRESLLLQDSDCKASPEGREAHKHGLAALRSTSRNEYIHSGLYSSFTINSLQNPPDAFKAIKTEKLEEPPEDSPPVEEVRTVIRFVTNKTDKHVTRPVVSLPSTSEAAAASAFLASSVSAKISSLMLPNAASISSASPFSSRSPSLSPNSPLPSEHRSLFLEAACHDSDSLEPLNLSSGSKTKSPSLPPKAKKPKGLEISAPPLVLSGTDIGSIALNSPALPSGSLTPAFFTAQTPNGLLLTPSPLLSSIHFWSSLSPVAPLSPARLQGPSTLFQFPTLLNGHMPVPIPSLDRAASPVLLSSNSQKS
# Procedure, shortened: as §1
# FEV = molecular target: T7, FEV (Homo sapiens, UniProt Q99581 1-238); conditions: protein: recombinant; tags: N-terminal GST; dsDNA, one strand shown
# T7 sequence: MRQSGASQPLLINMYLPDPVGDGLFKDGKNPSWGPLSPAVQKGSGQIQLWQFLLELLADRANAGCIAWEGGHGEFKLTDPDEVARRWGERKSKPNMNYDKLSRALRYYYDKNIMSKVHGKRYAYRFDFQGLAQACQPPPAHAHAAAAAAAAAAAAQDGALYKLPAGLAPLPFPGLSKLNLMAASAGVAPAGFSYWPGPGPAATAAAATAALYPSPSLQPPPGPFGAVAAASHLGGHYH
# Procedure, shortened: as §1
# ETV5 = ETV5 (Homo sapiens, UniProt P41161 1-510); conditions: protein: recombinant; tags: N-terminal GST; dsDNA, one strand shown
# Sequence of ETV5 (P41161 whole entry): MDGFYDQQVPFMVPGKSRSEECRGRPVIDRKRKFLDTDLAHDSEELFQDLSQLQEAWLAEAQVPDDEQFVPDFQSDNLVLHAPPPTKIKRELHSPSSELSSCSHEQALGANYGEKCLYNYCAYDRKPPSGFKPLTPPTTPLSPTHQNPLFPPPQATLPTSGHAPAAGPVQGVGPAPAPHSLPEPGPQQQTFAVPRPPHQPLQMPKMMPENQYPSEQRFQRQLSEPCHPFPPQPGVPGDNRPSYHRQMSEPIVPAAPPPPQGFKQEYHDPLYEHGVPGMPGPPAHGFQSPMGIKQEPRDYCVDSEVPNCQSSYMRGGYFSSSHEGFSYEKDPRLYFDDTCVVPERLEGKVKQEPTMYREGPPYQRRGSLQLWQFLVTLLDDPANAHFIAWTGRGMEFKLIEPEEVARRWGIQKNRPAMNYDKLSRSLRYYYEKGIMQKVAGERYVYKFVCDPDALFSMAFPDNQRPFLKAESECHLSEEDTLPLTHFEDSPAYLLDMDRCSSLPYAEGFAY
# Procedure, shortened: as §1
# HSF1 = HSF1 (Homo sapiens, UniProt Q00613 1-529); conditions: protein: recombinant; tags: N-terminal GST; chain copies: 3; dsDNA, one strand shown
# Sequence of HSF1 (Q00613 whole entry): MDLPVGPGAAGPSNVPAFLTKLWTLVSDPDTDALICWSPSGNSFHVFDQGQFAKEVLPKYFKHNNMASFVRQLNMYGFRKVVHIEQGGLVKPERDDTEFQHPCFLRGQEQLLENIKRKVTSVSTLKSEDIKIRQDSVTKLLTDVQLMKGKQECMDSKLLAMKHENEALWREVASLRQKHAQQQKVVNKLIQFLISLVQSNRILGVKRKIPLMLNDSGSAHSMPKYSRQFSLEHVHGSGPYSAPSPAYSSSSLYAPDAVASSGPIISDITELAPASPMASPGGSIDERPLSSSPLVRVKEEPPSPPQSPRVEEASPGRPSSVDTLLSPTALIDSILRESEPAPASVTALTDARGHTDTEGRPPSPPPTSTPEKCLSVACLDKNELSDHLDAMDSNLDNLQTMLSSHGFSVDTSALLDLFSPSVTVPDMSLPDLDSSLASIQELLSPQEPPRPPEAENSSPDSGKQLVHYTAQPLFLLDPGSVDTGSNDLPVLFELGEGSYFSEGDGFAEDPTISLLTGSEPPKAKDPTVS
# Procedure, shortened: as §1
# SPIC = molecular target: T8, SPIC (Homo sapiens, UniProt Q8N5J4 1-248); conditions: protein: recombinant; tags: N-terminal GST; dsDNA, one strand shown
# T8 sequence: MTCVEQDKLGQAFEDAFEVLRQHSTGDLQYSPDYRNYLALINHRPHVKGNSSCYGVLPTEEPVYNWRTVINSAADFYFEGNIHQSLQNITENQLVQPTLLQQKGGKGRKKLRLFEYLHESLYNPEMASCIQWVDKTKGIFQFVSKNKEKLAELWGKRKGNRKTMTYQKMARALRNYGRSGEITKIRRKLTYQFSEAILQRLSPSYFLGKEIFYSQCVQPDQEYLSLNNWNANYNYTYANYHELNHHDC
# Procedure, shortened: as §1
# ELF4 = ELF4 (Homo sapiens, UniProt Q99607 1-663); conditions: protein: recombinant; tags: N-terminal GST; dsDNA, one strand shown
# Sequence of ELF4 (Q99607 whole entry): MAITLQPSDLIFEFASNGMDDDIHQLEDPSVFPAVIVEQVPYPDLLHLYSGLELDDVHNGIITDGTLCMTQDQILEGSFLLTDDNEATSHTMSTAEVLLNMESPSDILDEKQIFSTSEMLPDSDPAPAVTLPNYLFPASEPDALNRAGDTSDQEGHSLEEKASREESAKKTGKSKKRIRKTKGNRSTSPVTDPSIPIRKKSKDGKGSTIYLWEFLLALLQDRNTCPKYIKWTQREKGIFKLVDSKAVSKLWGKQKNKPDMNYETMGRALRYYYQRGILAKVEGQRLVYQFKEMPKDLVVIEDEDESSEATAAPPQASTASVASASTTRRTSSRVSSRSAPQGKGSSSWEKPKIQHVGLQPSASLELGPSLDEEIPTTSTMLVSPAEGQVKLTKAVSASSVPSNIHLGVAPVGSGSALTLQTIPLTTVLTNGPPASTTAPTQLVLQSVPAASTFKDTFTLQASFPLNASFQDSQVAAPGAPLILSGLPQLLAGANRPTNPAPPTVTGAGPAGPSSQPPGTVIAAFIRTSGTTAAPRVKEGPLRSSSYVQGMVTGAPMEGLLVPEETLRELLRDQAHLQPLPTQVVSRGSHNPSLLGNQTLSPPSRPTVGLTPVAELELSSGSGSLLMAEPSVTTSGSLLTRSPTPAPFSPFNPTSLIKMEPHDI
# Procedure, shortened: as §1
# ELK4 = molecular target: T9, ELK4 (Homo sapiens, UniProt P28324-2 1-405); conditions: protein: recombinant; tags: N-terminal GST; dsDNA, one strand shown
# T9 sequence: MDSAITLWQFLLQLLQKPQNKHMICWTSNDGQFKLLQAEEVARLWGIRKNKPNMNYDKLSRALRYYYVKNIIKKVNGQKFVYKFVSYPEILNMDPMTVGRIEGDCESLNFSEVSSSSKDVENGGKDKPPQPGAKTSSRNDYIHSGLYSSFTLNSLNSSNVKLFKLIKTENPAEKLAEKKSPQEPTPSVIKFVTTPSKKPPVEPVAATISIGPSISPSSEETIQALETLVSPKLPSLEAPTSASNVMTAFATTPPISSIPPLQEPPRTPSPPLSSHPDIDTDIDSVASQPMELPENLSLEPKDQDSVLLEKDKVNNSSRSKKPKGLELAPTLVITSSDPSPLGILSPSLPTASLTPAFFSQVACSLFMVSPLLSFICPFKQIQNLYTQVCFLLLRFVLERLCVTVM
# Procedure, shortened: as §1
# ETV2 = molecular target: T10, ETV2 (Homo sapiens, UniProt O00321 1-342); conditions: protein: recombinant; tags: N-terminal GST; dsDNA, one strand shown
# T10 sequence: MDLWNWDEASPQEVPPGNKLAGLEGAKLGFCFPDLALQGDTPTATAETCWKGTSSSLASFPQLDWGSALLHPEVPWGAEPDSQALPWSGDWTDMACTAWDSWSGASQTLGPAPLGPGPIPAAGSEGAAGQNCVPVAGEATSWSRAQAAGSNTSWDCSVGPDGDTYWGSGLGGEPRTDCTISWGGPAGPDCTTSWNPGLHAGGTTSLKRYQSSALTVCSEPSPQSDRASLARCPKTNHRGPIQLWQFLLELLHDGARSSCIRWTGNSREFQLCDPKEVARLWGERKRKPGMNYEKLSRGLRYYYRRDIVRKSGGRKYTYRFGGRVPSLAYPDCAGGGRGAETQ
# Procedure, shortened: as §1
# ELF3 = molecular target: T11, ELF3 (Homo sapiens, UniProt P78545 1-371); conditions: protein: recombinant; tags: N-terminal GST; dsDNA, one strand shown
# T11 sequence: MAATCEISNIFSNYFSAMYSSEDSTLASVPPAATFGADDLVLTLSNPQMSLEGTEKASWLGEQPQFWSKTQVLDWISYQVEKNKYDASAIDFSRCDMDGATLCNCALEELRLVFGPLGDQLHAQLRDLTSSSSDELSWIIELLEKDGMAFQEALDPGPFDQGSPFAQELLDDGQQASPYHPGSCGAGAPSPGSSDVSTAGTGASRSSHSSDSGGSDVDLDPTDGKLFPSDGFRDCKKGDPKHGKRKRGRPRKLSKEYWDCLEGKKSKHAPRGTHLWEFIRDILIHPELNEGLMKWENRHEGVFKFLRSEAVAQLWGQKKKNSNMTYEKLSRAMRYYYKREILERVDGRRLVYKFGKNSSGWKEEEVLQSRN
# Procedure, shortened: as §1
# CRX = CRX (Homo sapiens, UniProt O43186 1-299); conditions: protein: recombinant; tags: N-terminal GST; dsDNA, one strand shown
# Sequence of CRX (O43186 whole entry): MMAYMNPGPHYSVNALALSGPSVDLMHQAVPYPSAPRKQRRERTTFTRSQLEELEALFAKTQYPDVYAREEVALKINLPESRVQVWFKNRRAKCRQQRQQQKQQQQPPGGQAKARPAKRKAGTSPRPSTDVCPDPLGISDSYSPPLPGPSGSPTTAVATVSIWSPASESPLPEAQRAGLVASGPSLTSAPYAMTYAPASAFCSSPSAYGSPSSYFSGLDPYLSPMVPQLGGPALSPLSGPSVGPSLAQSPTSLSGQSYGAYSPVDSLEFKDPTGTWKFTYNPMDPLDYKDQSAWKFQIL
# Procedure, shortened: as §1
# ETV1 = ETV1 (Homo sapiens, UniProt P50549 1-477); conditions: protein: recombinant; tags: N-terminal GST; dsDNA, one strand shown
# Sequence of ETV1 (P50549 whole entry): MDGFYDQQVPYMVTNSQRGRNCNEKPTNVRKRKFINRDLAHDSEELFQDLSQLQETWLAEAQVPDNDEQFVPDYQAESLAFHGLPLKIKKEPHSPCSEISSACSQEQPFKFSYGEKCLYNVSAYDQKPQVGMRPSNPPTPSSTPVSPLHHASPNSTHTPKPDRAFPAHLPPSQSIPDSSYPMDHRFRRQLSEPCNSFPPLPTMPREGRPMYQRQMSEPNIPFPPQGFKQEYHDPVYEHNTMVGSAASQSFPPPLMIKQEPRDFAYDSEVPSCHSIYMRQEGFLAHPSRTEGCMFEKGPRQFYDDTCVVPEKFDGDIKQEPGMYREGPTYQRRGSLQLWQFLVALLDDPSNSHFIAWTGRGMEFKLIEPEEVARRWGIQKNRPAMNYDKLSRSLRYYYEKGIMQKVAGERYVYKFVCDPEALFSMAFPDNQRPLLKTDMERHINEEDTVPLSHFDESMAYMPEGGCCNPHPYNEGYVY
# Procedure, shortened: as §1
sequence,measurement,setting,value
TCCCTC,binding signal,FLI1,"1.58 fold enrichment (6-mer frequency, TF over GST control)"
same,binding signal,ELK1,"1.6 fold enrichment (6-mer frequency, TF over GST control)"
same,binding signal,GABPA,"1.47 fold enrichment (6-mer frequency, TF over GST control)"
same,binding signal,ERG,"1.45 fold enrichment (6-mer frequency, TF over GST control)"
same,binding signal,ELF1,"1.51 fold enrichment (6-mer frequency, TF over GST control)"
same,binding signal,EHF,"1.48 fold enrichment (6-mer frequency, TF over GST control)"
same,binding signal,SPI1,"1.5 fold enrichment (6-mer frequency, TF over GST control)"
same,binding signal,SPIB,"1.58 fold enrichment (6-mer frequency, TF over GST control)"
same,binding signal,ELK3,"1.47 fold enrichment (6-mer frequency, TF over GST control)"
same,binding signal,FEV,"1.56 fold enrichment (6-mer frequency, TF over GST control)"
same,binding signal,ETV5,"1.43 fold enrichment (6-mer frequency, TF over GST control)"
same,binding signal,HSF1,"1.38 fold enrichment (6-mer frequency, TF over GST control)"
same,binding signal,SPIC,"1.35 fold enrichment (6-mer frequency, TF over GST control)"
same,binding signal,ELF4,"1.7 fold enrichment (6-mer frequency, TF over GST control)"
same,binding signal,ELK4,"1.78 fold enrichment (6-mer frequency, TF over GST control)"
same,binding signal,ETV2,"1.43 fold enrichment (6-mer frequency, TF over GST control)"
same,binding signal,ELF3,"1.43 fold enrichment (6-mer frequency, TF over GST control)"
same,binding signal,CRX,"1.41 fold enrichment (6-mer frequency, TF over GST control)"
same,binding signal,ETV1,"1.43 fold enrichment (6-mer frequency, TF over GST control)"
